# Shown are actives, neighbours in structure and some others; about 3.8% of the full set was active somewhere.
# CBFb RUNX1 block: blocks binding between human CBF-beta and RUNX1; Q01196+Q13951; AlphaScreen CBFb-His/RUNX1-biotin binding, biochemical; Potency, µM (doses to about 59.8 µM), for the others: top-dose activity, negative = inhibition, most hits filed as inhibitors; 230,000 tested, under 10 active; AID 1477; further: % of control where 0% means no effect
#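 His-tagged CBF-beta and biotinylated RUNX1 (30 nM each) were premixed 20 min at room temperature, exposed to compound for 15 min, then given nickel-chelate and streptavidin AlphaScreen beads (50 ng each). After 90 min, AlphaScreen signal was read.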
# KCNH2 3.1 inh: blocks the human KCNH2 3.1 channel isoform | activity change, % (tested at about 1.8 µM) | 0.95% of 340,000 active | U2OS KCNH2 3.1, thallium flux FluxOr; hits give low values | AID 720553;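 active means maximum activity change below -70%; inconclusive means maximum activity change from -70% to -50%; inactive means maximum activity change above -50%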;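 further: thallium influx rate constant from kinetic fluorescence after stimulation buffer; on the % scale 0 is the no-effect control and ±100 the full control effect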
#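 U2OS cells transduced with KCNH2 3.1 mutant virus (1.77 x 10^8 /mL, 4 h), plated overnight at 37 C, loaded 45 min with FluxOr dye plus Red40 quencher. Thallium flux rate constant from kinetic reads after stimulation buffer, normalised to controls.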
# PLK1 PBD block: inhibitors of human PLK1 polo-box domain binding. P53350. Plk1 PBD binding of FITC phosphopeptide, fluorescence polarization. Potency, µM, without a hit: max response, negative = inhibition, usual class: inhibitors. 2.8% of 360,000 active. AID 720504; further: potency means the concentration at half of the fitted maximal effect; series mostly up to about 57 µM; on the % scale 0 is the no-effect control and ±100 the full control effect; nearly all actives have a fitted effect of over 65% in size
# Target sequence (P53350 whole entry, looked up, the tested form may be a part): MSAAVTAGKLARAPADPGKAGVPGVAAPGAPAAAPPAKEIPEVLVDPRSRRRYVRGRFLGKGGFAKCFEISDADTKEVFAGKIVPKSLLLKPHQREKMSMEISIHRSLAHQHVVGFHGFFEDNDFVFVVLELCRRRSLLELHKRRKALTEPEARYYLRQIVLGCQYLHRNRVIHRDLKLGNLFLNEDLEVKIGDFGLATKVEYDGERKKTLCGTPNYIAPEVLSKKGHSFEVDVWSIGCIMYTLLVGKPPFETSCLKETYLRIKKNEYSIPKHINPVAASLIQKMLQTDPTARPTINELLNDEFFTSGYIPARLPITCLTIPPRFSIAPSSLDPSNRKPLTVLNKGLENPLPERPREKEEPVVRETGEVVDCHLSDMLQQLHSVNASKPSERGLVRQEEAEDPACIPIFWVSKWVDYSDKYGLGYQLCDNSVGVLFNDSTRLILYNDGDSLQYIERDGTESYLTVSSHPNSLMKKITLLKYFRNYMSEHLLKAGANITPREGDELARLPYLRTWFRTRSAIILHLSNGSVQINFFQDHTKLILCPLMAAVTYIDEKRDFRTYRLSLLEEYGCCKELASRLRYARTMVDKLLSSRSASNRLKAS
# VDR inh: blocks the human vitamin D receptor; P11473; Potency, µM, inactives show max response, negative = inhibition, actives largely listed as inhibitors; VDR-SRC2-3 peptide fluorescence polarization, 2 h; 0.93% of 400,000 active; further: potency means the concentration at half of the fitted maximal effect; on the % scale 0 is the no-effect control and ±100 the full control effect
#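 Reagent solutions, kept cold and dark, are dispensed first; compounds are then pinned in at 23 nl, plates briefly spun, and incubated 2 h at ambient temperature. Inhibition of VDR–SRC2-3 peptide binding is read by fluorescence polarization.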
# hERG WT inh: inhibitors of human wildtype KCNH2 potassium channel; Q12809; U2OS, BacMam KCNH2, thallium flux FluxOr; hits give low values; activity change, % at 1.84 µM; 0.37% of 340,000 active;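 active means maximum activity change below -70%; inconclusive means maximum activity change between -70% and -50%; inactive means maximum activity change above -50%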; further: on the % scale 0 is the no-effect control and ±100 the full control effect
#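 U2OS cells were transduced with wild-type KCNH2 virus (2.03 x 10^8 / mL) for 4 h at room temperature, then cultured overnight at 37 C. Thallium flux was read with FluxOr dye. Rate constants were normalized to DMSO controls.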
# MBNL1 CUG block: inhibitors of human MBNL1 binding to CUG repeat RNA | Potency, µM (highest dose often 57.5 µM), without a hit: at the top dose activity change, negative = inhibition, usual class: inhibitors | Q9NR56 | TR-FRET MBNL1-His/biotin-(CUG)12 binding, 665/545 ratio | 0.036% of 280,000 active | AID 2675; active means well fitted inhibition curve with a large enough effect in the signal ratio, with a control signal flat, not every such curve was filed as active; inconclusive means small, poorly fitted or top-dose-only effect, or effect the other way, or a change in a side signal; inactive means no such curve, though single readings can be large or run the other way; the % refers to the signal ratio; further: potency means the concentration at half of the fitted maximal effect; on the % scale 0 is the no-effect control and ±100 the full control effect
#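 Compound titration spanned 92 nM–58 uM against the MBNL1-His/biotin-(CUG)12 complex. After 60 min at room temperature with 5 nM streptavidin-XL665 and 0.055 ng/ul terbium anti-His, ratiometric 665/545 nm emission (Ex 340 nm) normalized to controls.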
# Active calls of the source: *; ? = inconclusive; / = no result given; ! = not active in a repeat; [ ] = another dose, or the depositor's remark. Unless noted, the call rests on the fitted dose curve; in most records, active means well fitted curve in the direction sought with a large enough effect; inconclusive means small, poorly fitted or top-dose-only effect, or another doubt; inactive means no such curve, though single readings can be large; an effect the other way counts as inactive or inconclusive.
SMILES,CBFb RUNX1 block,KCNH2 3.1 inh,PLK1 PBD block,VDR inh,hERG WT inh,MBNL1 CUG block
COc1ccccc1NC(=O)CSc1nc2c(oc3ccccc32)c(=O)n1-c1ccc(C)cc1,/,/,/,0.7%,/,/
C=CCOc1ccccc1CN1CCC(CO)(CCOc2ccccc2)CC1,18.3%,-80.5*,6.2%,11.3%,?,12.1%
CN1C[C@@H]2C(c3ccccc3)C3(c4ccccc4)CC2(C3)[C@H]1c1ccccc1 (some centres undefined),-8.1%,-43.1,-8.9%,16.5%,5.9,-3.4%
CCCCNc1c(-c2cccc(-c3cc(C(C)=O)cs3)c2)nc2cc(C)ccn12,/,-70.6*,-21.5%,-28.5%,-19.3,/
Cc1ccc(Cn2cc(C(=O)c3ccc4c(c3)OCO4)c(=O)c3cc(C)ccc32)cc1,/,/,/,9.0%,/,/
COc1cc(Nc2nc3c(S(=O)(=O)c4ccc(C)c(C)c4)nnn3c3ccsc23)cc(OC)c1,/,/,/,6.7%,/,/
CN(CCCN1c2ccccc2CCc2ccccc21)CC(=O)c1ccc(Cl)cc1,-8.0%,/,/,39.8µM*,/,/
CCCN1C(=O)C2(c3ccccc31)c1c(oc3ccc(C)cc3c1=O)C(=O)N2CCOC (centres undefined),/,/,/,4.1%,/,/
O=C(Nc1cc(Cl)ccc1Cl)N1CCCC1,14.1%,11.0,8.44µM*,?,-5.6,-16.6%
CCOc1ccc(N(Cc2cc3cc(C)ccc3[nH]c2=O)C(=O)c2cccc(Cl)c2)cc1,/,/,/,11.3%,/,/
CCC(Cc1ccccc1)NC(=O)c1csc2c1CCCCC2 (centres undefined),/,/,/,-15.9%,/,/
CCOC(=O)c1ccc(N2NC(=O)/C(=C/c3ccc(OC(=O)c4ccco4)c(OC)c3)C2=O)cc1,-17.3%,/,/,/,/,-1.2%
Cn1cc(C(c2ccccc2OCC(=O)O)c2cn(C)c3ccccc23)c2ccccc21,/,3.0,2.99µM*,39.8µM*,-7.6,4.2%
CC(C)NC(=O)c1ccccc1N(Cc1ccccc1)S(C)(=O)=O,3.9%,-75.4*,-10.6%,2.7%,-25.0,-1.5%
COc1ccc(CCNC(=O)CCNC(=O)N2CC(=O)Nc3ccccc32)cc1,/,19.5,21.2µM*,-24.5%,-8.4,-8.0%
COc1cc(/C=C/C(=O)c2cccs2)cc(OC)c1OC,-2.3%[21.7 µM],/,/,12.6µM*,/,/
Cc1cccc(NC(=O)c2cc3c(=O)n4ccccc4nc3n(CC(C)C)c2=N)c1,-5.6%,-97.7*,-4.7%,-12.6%,-117.9*,9.5%
Cc1cccc(-n2ncc3c(NCc4cccnc4)ncnc32)c1,4.2%,-102.0*,-8.5%,-14.8%,-12.6,-3.1%
N=C1C(c2ccccc2)=C(O)CN1c1cccc(S(=O)(=O)N2CCCCC2)c1,-1.8%,6.1,-6.4%,-9.2%,-225.3*,-3.7%
Cc1[nH]n(-c2ccccc2)c(=O)c1/C=N/N(c1ccccc1)c1ccccc1,?,5.9,18.9µM*,?,-6.0,4.6%
Cc1ccc(Cl)cc1N1CCN(C(=O)COc2cc(=O)n(C)c3ccccc23)CC1,/,/,/,-0.4%,/,/
COc1cc(OC)cc(C(=O)N[C@H](C(=O)OCC(=O)c2ccc3c(c2)NC(=O)CO3)C(C)C)c1,-7.2%,0.3,-12.2%,3.9%,5.8,14.0%
CCOC(=O)c1ccc(NC(=O)CSc2cc(-c3ccccc3)nc(C)n2)cc1,/,/,/,-1.7%,/,/
Cc1cc(C)n(Cc2ccc(Cl)cc2Cl)c(=O)c1S(=O)(=O)c1ccccc1,2.8%,-43.7,2.9%,0.7%,-9.8,-4.2%
COc1cccc(OC)c1C(=O)NC(=S)Nc1cc(-c2nc3ccccc3[nH]2)ccc1Cl,-4.7%,-10.3,9.47µM*,-16.6%,-1.2,28.7%
SMILES,CBFb RUNX1 block,KCNH2 3.1 inh,PLK1 PBD block,VDR inh,hERG WT inh,MBNL1 CUG block
CC(=O)c1cccc(S(=O)(=O)NC2CC2)c1,-0.9%,1.5,26.7µM*,-4.2%,0.7,-14.6%
Cc1nn(C(=O)c2cccc(F)c2)c(C)c1S(=O)(=O)N1CCCCCC1,/,/,/,-0.7%,/,/
OC(COc1ccc(CNCc2cccnc2)cc1)CN1CCc2ccccc2C1 (centres undefined),-0.8%,-2.8,-10.0%,22.3%,21.0,-0.6%
O=C(O)c1cc([N+](=O)[O-])c(Sc2nc3ccccc3[nH]2)c([N+](=O)[O-])c1,/,-13.8,21.2µM*,?,3.1,?
C[C@@H](NC(=O)CN(c1ccccc1)S(=O)(=O)N(C)C)c1ccccc1,/,/,/,-7.3%,/,/
CCC1=NN2C(=N)/C(=C/c3ccc(OS(=O)(=O)c4ccccc4)c(OC)c3)C(=O)N=C2S1,/,4.0,18.9µM*,-25.4%,2.3,2.0%
NC(=O)Cn1cnc2c(nnn2-c2ccc(F)cc2)c1=O,/,-2.9,26.7µM*,-18.0%,-0.3,-6.1%
CSc1ccc(-c2sc(Nc3ccccc3)n[n+]2-c2ccccc2)cc1,/,-23.0,23.8µM*,-11.8%,4.5,31.4%
N#CC1=C2SCC(O)(c3ccccc3)N2C(=O)CC1c1ccccc1F (centres undefined),-9.1%,-20.1,-5.4%,9.3%,-5.3,?
CSc1ccccc1NC(=O)COC(=O)Cc1ccsc1,/,-96.8*,-6.1%,-4.9%,1.2,/
COc1ccccc1Cc1nc2ccccc2nc1SCC(=O)N1CCC(C)CC1,/,/,/,6.4%,/,/
CCOc1ccccc1NC(=O)COC(=O)CN(C)S(=O)(=O)c1ccc(C)cc1,-3.9%,3.4,26.7µM*,?,2.9,-15.1%
O=c1[nH]c(-c2ccccn2)nc2sc(-c3ccccc3)cc12,11.8%,18.7,10.6µM*,79.4µM*,-4.4,?
COc1ccccc1OCc1nc2ccccc2n1Cc1ccccc1,/,/,/,11.5%,/,/
COc1ccccc1/C=C/CN1CCN(c2ccccc2)CC1,-14.0%,-31.7,0.2%,10.1%,18.6,-11.6%
CCN(C(=O)CN1C(=O)S/C(=C\c2ccc(F)cc2)C1=O)C1CCS(=O)(=O)C1 (centres undefined),/,-13.2,29.9µM*,-6.5%,3.2,?
CC(/C=C1\SC(=S)N(CC(=O)O)C1=O)=C\c1ccccc1,-8.9%,-0.7,?,44.7µM*,-19.2,/
CC(/C=C/C(=O)NO)=C\[C@@H](C)C(=O)c1ccc(N(C)C)cc1,-7.7%,/,/,?,/,/
O=C(Nc1nc2c(F)cccc2s1)c1ccc2c(c1)OCCO2,/,/,/,1.3%,/,/
CC(/C=N/NC(=O)c1ccc(Cn2cc([N+](=O)[O-])cn2)o1)=C\c1ccccc1,/,-78.7*,0.7%,6.6%,-0.6,?
N#Cc1cccc(-c2cncnc2NCc2cccnc2)c1,/,/,/,-8.5%,/,/
O=C(Nc1cc(C(=O)Nc2ccccc2C(=O)O)cc(C(=O)Nc2ccccc2C(=O)O)c1)c1ccccc1,/,-7.7,21.2µM*,?,8.0,?
Fc1ccc(N2C(=S)SC(=Nc3ccccc3)C2=Nc2ccccc2)cc1,/,-9.8,-2.0%,-10.5%,19.6,/
COc1cc(CNc2ccc(N3CCCC3)cc2)cc(Cl)c1OC,-0.6%,17.0,21.2µM*,5.62µM*,-5.1,15.2%
